Screens from PubChem BioAssay.
NS1 function inh: qHTS Assay for Inhibitors of Influenza NS1 Protein Function; Potency, µM (titrated, usually from 46.1 µM), without a hit: top-dose activity, positive = more growth; 0.4% of 270,000 active; AID 2326, 2010; calls by dose curve; also: potency is read from the fitted curve at half-maximal effect; actives are rising curves; nearly all actives have a fitted effect of over 50% in size
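OD600 was taken as the measure of yeast growth restored by compound in an NS1-expressing S. cerevisiae strain. Cells had been washed out of glucose medium and diluted 1:100 into galactose -URA medium, pH 6.0.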
CHX counter: Cycloheximide Counterscreen for Small Molecule Inhibitors of Shiga Toxin; max response, %; 12% of 300,000 active; cell reporter, cycloheximide protein synthesis inhibition counterscreen; in the data active = max response mostly above about 13%, no sharp cut-off; inactive = mostly below about 14%; also: read at 38.3 µM for the half of the compounds with a filed dose; 0% is about no effect
Pf growth 48h: Primary qHTS for delayed death inhibitors of the malarial parasite plastid, 48 hour incubation | 5.9% of 310,000 active | P. falciparum luciferase growth in erythrocytes, 48 h | Potency, µM (top dose mostly 28.7 µM), for the others: at the highest dose activity change, negative = inhibition, most hits filed as inhibitors; also: potency is read from the fitted curve at half-maximal effect; % is scaled to controls: 0 for no effect and ±100 for the full control effect
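First compound was added to culture medium, then infected red cells at 0.1% parasitemia and 2% hematocrit (final). After incubation at 37 C under 5% CO2, luciferase detection reagent was dispensed and light output recorded.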
Giardia FBPA inh: qHTS Assay for Inhibitors of Fructose-1,6-bisphosphate Aldolase from Giardia Lamblia | purified Giardia FBPA | Potency, µM (titrated, usually from 59.6 µM), without a hit: top-dose activity, negative = inhibition, usual class: inhibitors | 0.71% of 290,000 active | AID 2451, 2010; also: potency is read from the fitted curve at half-maximal effect; % is scaled to controls: 0 for no effect and ±100 for the full control effect; nearly all actives have a fitted effect of over 55% in size
Target sequence (A8B2U2 whole entry, looked up): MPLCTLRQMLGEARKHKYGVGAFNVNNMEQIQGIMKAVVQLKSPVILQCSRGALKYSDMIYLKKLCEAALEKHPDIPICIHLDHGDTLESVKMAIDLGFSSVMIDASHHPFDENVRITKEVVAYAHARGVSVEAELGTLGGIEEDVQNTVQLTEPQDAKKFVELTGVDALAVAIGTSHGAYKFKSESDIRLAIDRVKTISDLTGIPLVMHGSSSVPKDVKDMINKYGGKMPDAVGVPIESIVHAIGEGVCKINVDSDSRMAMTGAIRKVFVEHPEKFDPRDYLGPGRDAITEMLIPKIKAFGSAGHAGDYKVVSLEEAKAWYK
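40 nM FBPA preincubated 10 min at RT with compound (up to 57.5 uM final), then substrate plus GAPDH/TPI/NAD/arsenate coupling and diaphorase/resazurin added. Fluorescence read after 20 min at RT, 525/598 nm.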
Pf growth 96h: Primary qHTS for delayed death inhibitors of the malarial parasite plastid, 96 hour incubation. AID 504834, 2011. 6.9% of 320,000 active. P. falciparum luciferase reporter growth, 96 h. Potency, µM (doses to about 28.7 µM), without a hit: at the top dose activity change, negative = inhibition, usual class: inhibitors; also: potency is read from the fitted curve at half-maximal effect; % is scaled to controls: 0 for no effect and ±100 for the full control effect
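P. falciparum expressing integrated firefly luciferase, in erythrocytes at 2% hematocrit, 0.05% parasitemia, incubated with compounds 96 h at 37 C, 5% CO2. Growth inhibition read as loss of luminescence; two-generation exposure targets delayed-death apicoplast inhibitors.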
Shiga inhibitor: A qHTS for Small Molecule Inhibitors of Shiga Toxin. Vero cells, Shiga toxin protein synthesis inhibition reporter. inhibition, % at 38.7 µM. 9.2% of 290,000 active; in the data active = inhibition mostly above about 28%, no sharp cut-off; inactive = mostly below about 43%; also: 0% is about no effect
* marks the source's active call; other numbers are inactive results; [ ] = remark or other dose. Most compounds without a hit are left out; they make up all but 21% or so of the library. Unless noted, calls follow the shape of the dose curve; as a rule, active = well fitted curve in the direction sought with a large enough effect; inconclusive = small, poorly fitted or top-dose-only effect, or another doubt; inactive = no such curve, though single readings can be large; an effect the other way counts as inactive or inconclusive.

What do the screens show for `Cc1ccnc(NC(=O)c2ccc(S(=O)(=O)N3CCCCCC3)cc2)c1`?
Pf growth 48h: 25%; Pf growth 96h: inconclusive

Results for O=C(CCNS(=O)(=O)c1cccc2nsnc12)NC1CCCc2ccccc21 (stereo not given) ?
NS1 function inh: -2%; CHX counter: -1; Pf growth 48h: 8%; Giardia FBPA inh: -3%; Pf growth 96h: inconclusive; Shiga inhibitor: 4

How did CCOC(=O)c1c(C)[nH]c(C(=O)CSc2ccc(Cl)cc2)c1C do in these assays?
NS1 function inh: -5%; CHX counter: 22*; Pf growth 48h: 93%; Giardia FBPA inh: 4%; Shiga inhibitor: 89*

How did Cc1ccc2c(CN(C)Cc3cccc(Cl)c3)cc(=O)oc2c1C do in these assays?
NS1 function inh: -31%; CHX counter: 6.4*; Pf growth 48h: -8%[0.00184 µM]; Giardia FBPA inh: -4%; Pf growth 96h: -4%; Shiga inhibitor: 33

What do the screens show for `O=C(NC1CCN(c2ncccn2)CC1)c1c(F)cccc1F`?
NS1 function inh: -4%; CHX counter: -8; Pf growth 48h: 4%; Giardia FBPA inh: 13%; Pf growth 96h: 51%; Shiga inhibitor: -6

What do the screens show for `COc1ccccc1Nc1ccc2nonc2c1[N+](=O)[O-]`?
NS1 function inh: 1%; CHX counter: -2; Pf growth 48h: 0%; Giardia FBPA inh: -12%; Pf growth 96h: 10%; Shiga inhibitor: -6

What do the screens show for `CCCN1CCN(CCCNC(=O)c2cc3c(s2)-c2ccccc2OC3)CC1`?
NS1 function inh: -9%; CHX counter: 2; Pf growth 48h: inconclusive; Giardia FBPA inh: 0%; Pf growth 96h: inconclusive; Shiga inhibitor: -2

How did O=C(Cc1ccc(S(=O)(=O)N2CCOCC2)s1)NCC(=O)Nc1ccccc1Br do in these assays?
Pf growth 48h: 6%; Pf growth 96h: -1%

How did COc1ccc(-c2csc3nc(-c4cccnc4)nc(Cl)c23)cc1OC do in these assays?
NS1 function inh: 2%; CHX counter: 4; Pf growth 48h: 12µM*; Giardia FBPA inh: 1%; Pf growth 96h: 6.6µM*; Shiga inhibitor: -8

Results for COc1ccc(N=c2cc(-c3ccc(O)cc3)oc3ccccc23)cc1 ?
NS1 function inh: -29%; CHX counter: 42*; Pf growth 48h: 3.3µM*; Giardia FBPA inh: 0%; Pf growth 96h: inconclusive; Shiga inhibitor: 12*

How did CCOC(=O)c1cnc(-n2nc(C)cc2C)nc1NC(C)c1ccccc1 (stereo not given) do in these assays?
NS1 function inh: -114%; CHX counter: -4; Pf growth 48h: 2.1µM*; Giardia FBPA inh: 26%; Pf growth 96h: inconclusive; Shiga inhibitor: 9

Results for N/C(=N\OC(=O)c1cccnc1)c1ccc(Cl)cc1Cl ?
CHX counter: 22*; Pf growth 48h: 53%; Giardia FBPA inh: 0%; Pf growth 96h: inactive; Shiga inhibitor: 44*

Results for COc1ccc(CCNC(=O)C(=O)NCC2OCCN2S(=O)(=O)c2ccc3c(c2)OCCO3)cc1OC (stereo not given) ?
NS1 function inh: 1%; CHX counter: -1; Pf growth 48h: inconclusive; Pf growth 96h: 12µM*; Shiga inhibitor: -19

What do the screens show for `COc1ccc(C(=O)NCC(=O)N/N=C/c2cn(C)c3ccccc23)cc1OC`?
NS1 function inh: -5%; CHX counter: 9; Pf growth 48h: 1%; Pf growth 96h: inconclusive; Shiga inhibitor: -3

What do the screens show for `O=C(Nc1cccc(C(=O)O)c1)Nc1ccccc1Cl`?
NS1 function inh: 3%; CHX counter: 31*; Pf growth 48h: 445%; Giardia FBPA inh: 13%; Pf growth 96h: 48%; Shiga inhibitor: 98*

What do the screens show for `CCCCN(C(=O)c1cccc(-n2cccc2)c1)c1c(N)n(Cc2ccccc2)c(=O)[nH]c1=O`?
Pf growth 48h: -29%; Pf growth 96h: -8%

How did O=C(CCN1CCN(S(=O)(=O)c2cccc([N+](=O)[O-])c2)CC1)Nc1ccccc1F do in these assays?
NS1 function inh: -11%; CHX counter: -7; Pf growth 48h: -8%; Pf growth 96h: inconclusive; Shiga inhibitor: -9

Results for Cc1cccc(N(Cc2ccccc2)C(=O)Cc2ccc(S(=O)(=O)N3CCOCC3)s2)c1 ?
Pf growth 48h: 13µM*; Pf growth 96h: inconclusive

How did COc1nccnc1NS(=O)(=O)c1ccc(NC(=S)NC(=O)c2cccnc2)cc1 do in these assays?
NS1 function inh: -1%; CHX counter: 1; Pf growth 48h: inconclusive; Giardia FBPA inh: inconclusive; Pf growth 96h: inconclusive; Shiga inhibitor: -2

What do the screens show for `CC1(C)CC(=O)CC2(C1)NCC(c1ccccc1)c1c2[nH]c2ccccc12` (stereo not given)?
CHX counter: -3; Pf growth 48h: 5.9µM*; Giardia FBPA inh: -6%; Pf growth 96h: 10µM*; Shiga inhibitor: -2

Results for CC(C)=CCOc1ccc2ccc(=O)oc2c1 ?
NS1 function inh: -6%; CHX counter: 21*; Pf growth 48h: 61%; Giardia FBPA inh: 5%; Pf growth 96h: 113%; Shiga inhibitor: 35*

Results for O=C(OCC(=O)N1CCc2ccccc2C1)c1cccnc1Cl ?
CHX counter: 36*; Pf growth 48h: 12%; Giardia FBPA inh: -4%; Pf growth 96h: 14%; Shiga inhibitor: 114*

What do the screens show for `O=C(Nc1ccccc1Oc1ccccc1)c1cccs1`?
NS1 function inh: -9%; CHX counter: -3; Giardia FBPA inh: 3%; Pf growth 96h: -27%; Shiga inhibitor: -1

What do the screens show for `CCCS(=O)(=O)N1CCC(C(=O)NCCN2CCC(Cc3ccccc3)CC2)CC1`?
NS1 function inh: -2%; CHX counter: 6; Pf growth 48h: 4.1µM*; Giardia FBPA inh: -1%; Pf growth 96h: 2%; Shiga inhibitor: 1

How did Cn1c(-c2cc3ccc(OC(=O)C(C)(C)C)cc3oc2=O)nc2ccccc21 do in these assays?
NS1 function inh: -5%; CHX counter: 12; Pf growth 48h: 56%; Giardia FBPA inh: 0%; Pf growth 96h: 113%; Shiga inhibitor: 32

Results for CCOC(=O)Nc1nnc(-c2ccccc2OC)s1 ?
NS1 function inh: -14%; CHX counter: 21*; Pf growth 48h: 56%; Giardia FBPA inh: -1%; Pf growth 96h: 12%; Shiga inhibitor: 33*

Results for CN(Cc1cccc(Cl)c1)C(=O)C1CCC(=O)N(C2CC2)C1 (stereo not given) ?
NS1 function inh: 0%; CHX counter: 16; Pf growth 48h: 0%; Giardia FBPA inh: 1%; Pf growth 96h: -5%; Shiga inhibitor: 8
